From PubChem BioAssay
Mtb betalactam: beta-lactam sensitization of Mtb H37Rv | M. tuberculosis H37Rv growth with meropenem, percent inhibition | AID 434955 | 0.27% of 330,000 active | inhibition, % at 25 µM; call rule not given here;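 note: growth measured after seven days incubation then overnight dye step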
FBA Mtb inh: inhibits M. tuberculosis FBA enzyme | P9WQA3 | inhibition, % at 1 µM | 2.3% of 360,000 active | AID 588726 | purified M. tuberculosis FBA, fluorescence read-out; in the data active = inhibition above about 27%
Target sequence (P9WQA3 whole entry, looked up): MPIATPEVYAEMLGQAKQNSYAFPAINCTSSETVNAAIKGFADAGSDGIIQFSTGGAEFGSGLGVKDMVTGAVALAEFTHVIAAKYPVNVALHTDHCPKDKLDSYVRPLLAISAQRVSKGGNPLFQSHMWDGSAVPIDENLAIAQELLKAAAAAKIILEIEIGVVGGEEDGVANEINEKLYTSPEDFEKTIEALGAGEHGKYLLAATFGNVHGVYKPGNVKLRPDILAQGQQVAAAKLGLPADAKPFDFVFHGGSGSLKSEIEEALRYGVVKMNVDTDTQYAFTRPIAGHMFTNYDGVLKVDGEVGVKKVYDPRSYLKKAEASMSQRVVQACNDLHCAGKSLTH
Rv3671c protease: inhibitors of M. tuberculosis serine protease Rv3671c. P9WHR9. inhibition, % at 5.96 µM. 0.048% of 320,000 active. AID 2606; in the data active = inhibition above about 38%;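 note: extracellular domain of Rv3671c used as enzyme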
UGM FP inh: Mtb UDP-galactopyranose mutase inhibition. P9WIQ1. inhibition, % at 10 µM. purified UGM, fluorescence polarization probe displacement. AID 504406. 0.06% of 320,000 active; in the data active = inhibition above about 10%, passing the limit was not always enough
GDH-TPI counter: counter-screen for M. tuberculosis FBA inhibitors: GDH-TPI coupled enzymes | GDH-TPI coupled enzyme counterscreen, NADH absorbance | inhibition, % at 4.8 µM | 1.2% of 360,000 active | AID 588335; in the data active = inhibition above about 30%
RecA splice inh: inhibitors of M. tuberculosis RecA intein splicing; 0.75% of 290,000 active; cell-free RecA intein splicing, fluorescence; inhibition, % (test concentration not listed); AID 2221; in the data active = inhibition above about 30%
Hits are given with their value; – = inactive; ? = inconclusive; · = not tested or not shown; + = active, no number. An excerpt weighted towards active compounds, which were near 4% of everything screened.

SMILES | Mtb betalactam | FBA Mtb inh | Rv3671c protease | UGM FP inh | GDH-TPI counter | RecA splice inh
CCOc1ccc(-n2c(O)c(C=Nc3ccc(N4CCOCC4)cc3)c(=O)[nH]c2=O)cc1 | – | – | – | – | 32 | –
CN(C)/C=C1/N=C(c2ccccc2)OC1=O | – | – | – | – | 52.2 | –
Cc1ccc(C)c(NC(=O)CCc2ccc(S(=O)(=O)NC3CCCCC3)cc2)c1 | – | – | – | – | – | –
N=c1c(S(=O)(=O)c2ccc(Br)cc2)cc2c(=O)n3ccccc3nc2n1CCN1CCOCC1 | · | + | · | · | – | ·
S=C1CCC(c2ccc(Br)cc2)=NN1c1ccccc1 | – | – | – | – | 33 | –
Cc1cccc(-c2c(NC(=O)c3ccco3)oc3c(C)cccc3c2=O)c1 | – | – | – | – | – | –
O=C(COC(=O)CCSc1ccccc1)Nc1ccccc1 | – | – | – | – | – | ·
CCOc1ccc(/C=C2\N=C(c3cccs3)OC2=O)cc1OC | – | · | – | 38.1 | · | –
COc1ccc(-n2c3nc4ccccc4nc3c3c(=N)oc(C)nc32)cc1 | – | – | – | – | – | 72
CCOC(=O)c1ccc(Nc2c(OCC)c(=O)c2=O)cc1 | – | – | – | – | 35 | –
O=C1CN(C(=O)COC(=O)c2ccccc2Br)c2ccccc2N1 | – | – | – | – | – | ·
CCC1=C/C(=C/c2sc3ccccc3[n+]2CC)CC(C)(C)C1 | – | · | – | – | · | –
Cn1c(C(=O)NN)cc2cc(OCc3ccccc3)ccc21 | – | – | – | – | 31 | –
CCN(CC)c1ccc(/C=N/NC(=S)NC)c(O)c1 | – | – | – | – | – | –
Cc1ccc(-c2cc(C(=O)Nc3c(C)n(C)n(-c4ccccc4)c3=O)no2)cc1 | – | – | – | – | – | –
COc1cc(/C=N/NC(=O)c2ccncc2)ccc1OC(=O)c1ccco1 | – | – | – | – | – | –
CCOC(=O)C1CCN(C(=O)COc2cc(C)c(Br)cc2C)CC1 | – | – | – | – | – | –
CCCOC(=O)CSc1nc(N)c(C#N)c(CC)c1C#N | – | – | – | – | – | –
COc1ccc(-c2cc(=O)c3c(O)cc(O)cc3o2)cc1 | – | – | – | – | 33.7 | ·
COCCNC(=O)/C(C#N)=C/C=C/c1ccccc1[N+](=O)[O-] | – | – | – | – | 48 | –
COc1ccc(S(=O)(=O)N(CCc2ccccc2)CC(=O)O)cc1 | – | – | – | – | – | –
COc1ccccc1C(=O)Nc1cc2c(ccc3ccccc32)oc1=O | – | · | – | – | · | –
COc1cc(/C=N/NC(=O)C(Cc2c[nH]c3ccccc23)NC(=O)OCC(C)C)cc([N+](=O)[O-])c1OCc1ccccc1 (centres undefined) | – | – | – | – | – | –
Cc1c(OCC(=O)NC(Cc2ccc(Cl)cc2)C(=O)O)ccc2c3c(c(=O)oc12)CCCC3 (centres undefined) | – | – | – | – | – | –
O=C1c2cccc3cccc(c23)C(=O)N1c1ccccc1Cl | – | – | – | – | 32.5 | –
SMILES | Mtb betalactam | FBA Mtb inh | Rv3671c protease | UGM FP inh | GDH-TPI counter | RecA splice inh
CCCCCCn1c(N2CCC(C)CC2)nc2c1c(=O)[nH]c(=O)n2C | – | – | – | – | – | –
COc1ccc2[nH]c3c(NCCCN4CCCC4=O)ncnc3c2c1 | – | 152 | – | – | – | –
O=C(COC(=O)/C=C/c1cn(-c2ccccc2)nc1-c1ccc2c(c1)OCCO2)NC1CCS(=O)(=O)C1 (centres undefined) | – | – | – | – | – | –
Cc1ccc(NC(=O)CSc2nnc(-c3cccs3)o2)cc1S(=O)(=O)N1CCCCC1 | – | – | – | – | – | –
Cc1ccc(C(=O)NNC(=S)NC(=O)c2ccccc2)cc1 | – | – | – | – | 31 | –
CCCCc1ccc(NC(=S)NCCN2CCOCC2)cc1 | – | – | – | – | – | –
O=[N+]([O-])c1ccc(SCc2c(F)cccc2Cl)nc1 | – | – | – | – | – | ·
CN(C)/C=C1\N=C(c2cccnc2Oc2ccc(Cl)cc2)OC1=O | – | – | – | – | 32.4 | –
Cc1cc(=O)oc2c3c(cc(OCC(=O)NCC(=O)N[C@H](C(=O)O)C(C)C)c12)OC(C)(C)CC3 | – | + | – | – | – | –
Cc1cccc(Nc2nc(N)c(C#N)c(CC#N)c2C#N)c1 | ? | – | – | – | 64 | –
CSc1ccc(C(=O)c2[nH]c(=O)[nH]c2C)cc1 | – | – | – | – | 32.4 | –
CC(CCc1ccccc1)NC(=O)CNC(=O)COc1ccccc1 (centres undefined) | – | – | – | – | – | –
O=C(O)c1cc(-c2cc(C(=O)O)c3ccccc3n2)ccc1O | · | – | · | · | 33 | ·
COc1cc(C=C2C(=O)NC(=O)NC2=O)ccc1O | – | – | – | – | 32 | –
O=C(O)CC/C(=C/c1cccc(NC(=O)c2ccccc2Cl)c1)c1nc2ccccc2s1 | · | – | · | · | 37.0 | ·
CCCOc1ccc(C(=O)N/N=C/c2ccc(-c3ccc(S(=O)(=O)Nc4ncccn4)cc3)o2)cc1 | · | – | – | – | 33 | –
Cc1ccc2nc(/C(C#N)=C\c3cc(C)n(-c4cccc([N+](=O)[O-])c4)c3C)[nH]c2c1 | – | – | – | – | 32 | –
COc1ccc2cc3cc(C(=O)N4CC(C)CC(C)C4)oc3nc2c1 (centres undefined) | – | – | – | – | – | –
CCn1c(C(O)c2cccc(OC)c2OC)nc2ccccc21 (centres undefined) | – | – | – | – | – | –
N#Cc1c(N)n(-c2ccc(N)cc2)c2nc3ccccc3nc12 | – | – | – | – | – | –
O=C1C=C(N2CCOCC2)c2cccc3cccc1c23 | · | – | · | · | – | ·
Cc1cc(OCC(=O)NC(Cc2ccc(Cl)cc2)C(=O)O)c2c(C)cc(=O)oc2c1 (centres undefined) | – | 74 | – | – | – | –
COc1ccc(/C=C/C(=O)NC(=S)Nc2ccc(S(=O)(=O)Nc3cc(C)on3)cc2)cc1 | – | – | – | – | 35 | –
O=C1CS/C(=N/N=C/c2cccs2)N1Cc1ccc(F)cc1 | – | – | – | – | 37 | –
CC(C)n1c(=O)c(C=Nc2ccc(S(N)(=O)=O)cc2)c(O)n(Cc2ccco2)c1=O | – | – | – | – | 32.3 | –
SMILES | Mtb betalactam | FBA Mtb inh | Rv3671c protease | UGM FP inh | GDH-TPI counter | RecA splice inh
CCn1c(/C=C/c2cc[n+](C)cc2)nc2ccccc21 | – | – | – | – | – | –
COc1ccc(/C(O)=C(\C#N)c2nc3ccccc3n2C)cc1OC | – | – | – | – | 51.3 | –
CC(=O)c1cccc(NC(=O)N2CCCC2C(=O)Nc2ccccc2C)c1 (centres undefined) | – | – | – | – | – | –
CCN(CC)S(=O)(=O)c1ccc(N2CCOCC2)c(NC(=O)c2cc3ccccc3oc2=O)c1 | – | – | – | – | – | –
Cc1c(OCC(=O)N[C@@H](CSCc2ccccc2)C(=O)O)ccc2c3c(c(=O)oc12)CCC3 | · | – | · | · | – | –
COc1ccc(C(C)=O)cc1COC(=O)c1c(C)nn(-c2ccccc2)c1C | – | – | – | – | – | –
O=C(Nc1cccc2ccccc12)c1ccc([N+](=O)[O-])cc1 | – | – | – | – | – | –
O=C(NNC(=O)c1ccncc1)Nc1ccc(N=Nc2ccccc2)cc1 | · | – | · | · | 36.6 | ·
